# Laboratory results: PubChem BioAssay (Tox21)
# Inconclusive results are not listed. A call without a number means that no potency is given here. Calls of active or inactive are those of the source. Calls come from the whole dose curve.
# Test: qHTS assay to identify small molecule agonists of the AP-1 signaling pathway - cell viability counter screen (AID 1159525); note: nearly all actives have a fitted effect of over 55% in size
# Details: ME-180 (cervical carcinoma) AP-1-bla cells viability, ATP luminescence, 5 h; series mostly up to 76.8 µM
# Excerpt: National Center for Advancing Translational Sciences [NCATS]
# NIH Chemical Genomics Center [NCGC]
# U.S. Environmental Protection Agency [EPA]
# National Institutes of Environmental Health Sciences [NIEHS]
# National Toxicology Program [NTP]
# U.S. Food and Drug Administration [FDA]
# Activator protein-1 (AP-1), a transcription factor, plays an important role in tumor genesis by regulating genes involved in cell proliferation, differentiation, apoptosis, and angiogenesis. AP-1 activity is induced by a complex network of signaling pathways that involves extracellular signals, such as growth factors. The AP-1 protein complex formed from c-Fos and c-Jun binding to the AP-1 response element results in transcriptional activation of genes containing such elements within their promoter.
# Low molecular weight molecules have been discovered and developed to modulate various components of these signaling pathways, for example, MAP kinase inhibitors. However, many points of pathway modulation remain untested due to the lack of chemical probes making this signaling locus of general interest.
# Using a beta-lactamase reporter-gene under control of the AP-1 response element, a cell-based assay [CellSensor(TM) AP-1-bla ME-180 developed by Invitrogen Corp.] was used to measure EGF-induced signaling. The Tox21 10K library compounds were measured for their ability to positively modulate the action of EC50 EGF on reporter gene activity. Compounds were screened in a 15-pt titration series in 1536-well format. The cytotoxicity of the Tox21 compound library against this cell line was tested in parallel by measuring the intra cellular ATP content in the same wells.
# Tox21 Assay Protocol Summary:
# 2500 cells/5uL in Opti-MEM medium containing 0.5% dialyzed FBS, 0.1 mM NEAA, 1 mM sodium pyruvate and 10 mM HEPES was dispensed into 1536-well black wall/clear bottom plates using a Multidrop dispenser and cells were cultured at 37 degrees Celsius overnight. Next day 23 nL of compounds dissolved in DMSO, positive controls or DMSO were delivered to each well using a pin tool. The plates were incubated at 37 degrees Celsius for 5 hours. 1 uL of LiveBLAzerTM B/G FRET substrate (Solution A+B+C+D) was added to each well using a Flying Reagent Dispenser. After incubated at room temperature for 2.5 hours the plates were measured on an EnVision plate reader at Excitation 405nm, Emission1=460nm and Emission 2=530nm. The %Activity was determined from the ratio of 460nm/530nm.
# After the plates were read for Beta-Lactamase assay on Envision; 3 ul Cell Titer Glo (Promega) was added to measure the cytotoxicity and the plates were then incubated at RT in dark for 30 min. The luminescence was read on ViewLux (Perkin Elmer, Shelton, CT) using 6 sec exposure. ViewLux data was expressed as relative luminescence units.
# For primary data analysis, raw plate reads for each titration point were first normalized relative to […] EGF control (100%) and DMSO only wells (basal, 0%).
# For primary data analysis for viability assay, raw plate reads for each titration point were first normalized Tetra n-octyl ammonium bromide control (-100%) and DMSO (control, 100%).
# Potency is the fitted concentration of half-maximal effect.
row,Compound,Potency
1,C1=Cc2cccc3cccc1c23,inactive
2,CC(C)NC(C)C,inactive
3,Nc1ccc(Cl)c(Cl)c1,inactive
4,Oc1cc(Cl)c(Cl)cc1Cl,inactive
5,CCN(N=O)C(N)=O,inactive
6,c1ccc(N=Nc2ccccc2)cc1,inactive
7,CCOCN(C(=O)CCl)c1c(C)cccc1CC,inactive
8,CCOc1cc(C=O)ccc1O,inactive
9,CC(O)CCO (stereo not given),inactive
10,C[C@]12CCC(=O)C[C@@H]1CC[C@@H]1[C@@H]2CC[C@]2(C)[C@@H](O)CC[C@@H]12,inactive
11,CCOP(=S)(OCC)O/N=C(\C#N)c1ccccc1,inactive
12,O=C(Nc1ccc(Br)cc1)c1cc(Br)cc(Br)c1O,inactive
13,Clc1nc(Cl)nc(Cl)n1,inactive
14,Cc1ccccc1[N+](=O)[O-],inactive
15,NC(=S)Nc1ccccc1,inactive
16,Cc1cc(Cl)ccc1OCCCC(=O)O,inactive
17,Oc1ccc(-c2ccccc2)cc1,inactive
18,CCCCCCCCOC(=O)c1ccccc1C(=O)OCCCCCCCC,inactive
19,c1cc(OCC2CO2)ccc1Cc1ccc(OCC2CO2)cc1 (stereo not given),inactive
20,CC(C)Oc1cc(-n2nc(C(C)(C)C)oc2=O)c(Cl)cc1Cl,inactive

row,Compound,Potency
1,c1ccc(P(c2ccccc2)c2ccccc2)cc1,inactive
2,CC(C)(c1cc(Cl)c(O)c(Cl)c1)c1cc(Cl)c(O)c(Cl)c1,inactive
3,CCN(CC)C(=O)/C(Cl)=C(\C)OP(=O)(OC)OC,inactive
4,Oc1cc(Cl)ccc1Oc1ccc(Cl)cc1Cl,15.8 µM (active)
5,CC(C)c1ccc(CO)cc1,inactive
6,O=C1C=CC(=O)C=C1,inactive
7,ClC1C(Cl)C(Cl)C(Cl)C(Cl)C1Cl (stereo not given),inactive
8,N#CCCCl,inactive
9,C[C@]12CCC(=O)C(O)=C1CC[C@@H]1[C@@H]2CC[C@]2(C)C(=O)CC[C@@H]12,inactive
10,Cc1c(COC(=O)[C@@H]2[C@H](/C=C(\Cl)C(F)(F)F)C2(C)C)cccc1-c1ccccc1,inactive
11,COP(=S)(OC)Oc1cc(Cl)c(Cl)cc1Cl,inactive
12,COP(=S)(OC)Oc1ccc([N+](=O)[O-])cc1,inactive
13,N#CC(Br)Br,inactive
14,Cc1ccc(OP(=O)(Oc2ccc(C)cc2)Oc2ccc(C)cc2)cc1,inactive
15,COC(=O)c1sccc1S(=O)(=O)NC(=O)Nc1nc(C)nc(OC)n1,inactive
16,Oc1c(Cl)c(Cl)c(Cl)c(Cl)c1Cl,inactive
17,CN(C)c1ccc(C(=O)c2ccc(N(C)C)cc2)cc1,inactive
18,c1ccc(-c2cccc(-c3ccccc3)c2)cc1,inactive
19,CCOC(=O)C(C)OC(=O)c1cc(Oc2ccc(C(F)(F)F)cc2Cl)ccc1[N+](=O)[O-] (stereo not given),inactive
20,COc1ccc(C(CN(C)C)C2(O)CCCCC2)cc1 (stereo not given),inactive
